Measured values: PubChem BioAssay AID504466 (National Center for Advancing Translational Sciences (NCATS), 2011)
The whole screen tested about 330,000 compounds, of which about 4,200 (1.3%) were called active. Where a call stands in place of a potency, no number is given. About 6% were inconclusive and are not listed. Calls follow the shape of the dose curve; as a rule, active = well fitted activation curve with a large enough effect; inconclusive = small, poorly fitted or top-dose-only effect; inactive = no such curve, though single readings can be large or run the other way. This excerpt belongs to a sample that is enriched for actives.

Assay: qHTS screen for small molecules that induce genotoxicity in human embryonic kidney (HEK293T) cells expressing luciferase-tagged ELG1; also: nearly all actives have a fitted effect of over 60% in size
Details: HEK293T ELG1-luciferase reporter, luminescence, 16 h; series mostly up to 46 µM
Summary of the method: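 16 hr compound incubation (37 °C, 5% CO2) of HEK293T cells carrying luciferase-tagged ELG1; luciferase then measured by ONE-Glo luminescence after 30 min at RT.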
Potency is read from the fitted curve at half-maximal effect.

| SMILES | Potency |
| --- | --- |
| Cc1ccc(NC(=O)CN(C)C(=O)c2ccc(Cl)c(S(=O)(=O)NCc3ccco3)c2)cc1 | inactive |
| O=C(Cn1c(=S)nc2ccccn21)N1CCc2ccccc2C1 | 20.6 µM (active) |
| COc1ccc(NC(=O)CCCC2CCCCC2)c(OC)c1 | 18.3 µM (active) |
| CCN(CC)c1ccc(/C=N/NC(=O)c2cnccn2)c(O)c1 | 18.3 µM (active) |
| Cc1cc(=O)oc2cc(OCCC[n+]3ccccc3)ccc12 | inactive |
| CC[C@]12c3[nH]c4ccc(OC)cc4c3CCN1C(=O)C(CC(=O)NCCN1CCOCC1)C[C@@H]2C(=O)N1CCN(C(=O)C2CC2)CC1 (stereo not given in full) | inactive |
| COc1ccccc1-c1sc2ccccc2c1C#CC1(O)CCCCC1 | inactive |
| Cc1ccsc1C(=O)OCC(=O)NCCc1ccccc1 | inactive |
| COc1cc(/C=C/C(=O)OCC(=O)c2ccccc2)cc(OC)c1OC | inactive |
| COc1ccc(-c2csc(-c3cccs3)n2)cc1OC | 16.4 µM (active) |
| CN(CC(=O)Nc1ccc(OC(F)F)cc1)S(=O)(=O)/C=C/c1ccccc1 | inactive |
| O=C(COC(=O)c1cccnc1Cl)NC(=O)NC1CCCCC1 | inactive |
| O=C(OCC(=O)N1CCCCCC1)c1ccc(Cl)nc1 | inactive |
| Cc1ccsc1C(=O)NNC(=O)COc1ccc(Br)cc1 | inactive |
| COc1ccccc1OCC(=O)O/N=C(\N)c1ccccn1 | 9.2 µM (active) |
| CCCN(C(=O)CSc1nnc(N)s1)c1c(N)n(Cc2ccccc2)c(=O)[nH]c1=O | inactive |
| O=C(CSc1nnc2ccccn12)c1ccccc1 | 11.6 µM (active) |
| COc1ccc(-c2cc(C(=O)NCCCn3ccnc3)no2)cc1 | inactive |
| O=C(CN1C(=O)NC2(CCCCCCC2)C1=O)NCc1ccc(F)cc1 | inactive |
| Cc1cc(NC(=O)COC(=O)/C=C/c2ccc(C)o2)no1 | inactive |

| SMILES | Potency |
| --- | --- |
| c1ccc(CN2CCC(N=C3NN=C(c4ccc5c(c4)OCCO5)CS3)CC2)cc1 | inactive |
| COc1ccc(C(=O)C(C)OC(=O)c2cccc(S(=O)(=O)Nc3c(C)n(C)n(-c4ccccc4)c3=O)c2)cc1 (stereo not given) | inactive |
| O=C(OCC(=O)N1CCCCC1)c1ccc(OC(F)(F)F)cc1 | inactive |
| COc1ccc(C)cc1Nc1nc(C)nc2c1oc1ccccc12 | inactive |
| COc1cc2c(-c3ccc4c(c3)OCO4)c(-c3ccsc3)oc(=O)c2cc1OC | inactive |
| Cc1cccc(NC(=O)COc2ccc(Br)cc2C)n1 | 2 µM (active) |
| C/C(=N\NC(=O)OC(C)(C)C)c1ccc[nH]1 | 14.6 µM (active) |
| Cc1cccc(OCCC(=O)Nc2ccccc2C(N)=O)c1 | inactive |
| Cc1ccc(NC(=O)NC(=O)CSc2nnc(-c3ccc(OC(F)F)cc3)n2N)c(C)c1 | inactive |
| O=C(NCCC1=CCCCC1)C1CCN(Cc2cnn(-c3ccccc3)c2-n2cccc2)CC1 | inactive |
| Cc1ccc(C)c(NC(=O)c2ccc(OC(=O)c3ccco3)cc2)c1 | inactive |
| Cc1noc(C)c1NC(=O)Nc1cccc2c1O[C@H](CN(C)C(=O)Nc1ccccc1)[C@@H](C)CN([C@H](C)CO)C2=O | inactive |
| Oc1ccc(N=Cc2sc3ccccc3c2Cl)cc1 | inactive |
| COc1ccccc1NC(=O)COC(=O)CNC(=O)C1CCCCC1 | inactive |
| Cc1ccc(C)c(NC(=O)COC(=O)c2nn(C)c(=O)c3ccccc23)c1 | inactive |
| COc1cccc(CNC(C)C(=O)Nc2ccc(S(=O)(=O)N3CCCC3)cc2)c1 (stereo not given) | inactive |
| Clc1cccc(N=C2NN=C(c3ccc4c(c3)OCCO4)CS2)c1 | 2.31 µM (active) |
| COC(=O)c1ccc(/C=C/c2c(-c3ccc(OC)cc3)sc3ccccc23)cc1 | inactive |
| COc1cccc(NC(=O)CSc2nnc(C3CCCCC3)n2N)c1 | inactive |
| O=C(Nc1ccc(NC(=O)c2ccccc2F)cc1)c1ccccc1F | inactive |

| SMILES | Potency |
| --- | --- |
| COc1ccccc1-c1nnc2n1N=C(c1ccc(OC(F)F)c(OCC3CC3)c1)CS2 | inactive |
| COC(=O)c1ccc(CSc2nc3cc(Cl)ccc3o2)cc1 | inactive |
| CCC(=O)N1CCCc2ccccc21 | inactive |
| NCCN1CCN2C(=O)CN(C(=O)c3ccccc3)CC12 (stereo not given) | inactive |
| Cc1cc(C)nc(Nc2ncn[nH]2)n1 | inactive |
| CCCCC[C@@H]1C=C(C(=O)O)[C@H](c2ccc(C#N)cc2)N1S(=O)(=O)c1ccc(C)cc1 | inactive |
| CCOC(=O)C1CCN(C(=O)CN2C(=O)NC(C)(c3ccc4cc(OC)ccc4c3)C2=O)CC1 (stereo not given) | inactive |
| CCOc1cccc(/C=C/c2ccc3ccccc3n2)c1OC(C)=O | 0.366 µM (active) |
| COc1ccc(S(=O)(=O)N(C)C[C@@H]2Oc3ccc(NS(=O)(=O)c4cn(C)cn4)cc3C(=O)N([C@@H](C)CO)C[C@@H]2C)cc1 | inactive |
| O=C(Nc1cccc(-c2nc3ccccc3[nH]2)c1)c1ccc(C(=O)Nc2cccc(-c3nc4ccccc4[nH]3)c2)cc1 | inactive |
| C[C@H]1CN([C@@H](C)CO)C(=O)Cc2cc(NC(=O)Cc3ccccc3)ccc2O[C@H]1CN(C)S(=O)(=O)c1cccs1 | inactive |
| CCOC(=O)[C@@H]1[C@H]2COc3ccc(Br)cc3[C@H]2N2C(=O)N(c3ccc(C)cc3)C(=O)[C@@]12C | inactive |
| COc1cccc(NC(=O)COC(=O)c2ccc3ccccc3n2)c1 | inactive |
| O=C(Cn1cc(C(F)(F)F)ccc1=O)Nc1ccc2c(c1)OCCO2 | inactive |
| C[C@@H]1C(c2ccc(F)cc2)=NN(c2ccc(Br)cc2)[C@H]1C(=O)N1CCOC1=O | inactive |
| O=C(Nc1ccon1)c1cccc(Cl)c1 | inactive |
| O=C(Cn1cnc2c(OCc3ccccc3)ncnc21)NCCCn1ccnc1 | inactive |
| CCOc1ccc2nc(C(=O)N3CCCC(C)C3)sc2c1 (stereo not given) | 10.3 µM (active) |
| CC(C)(C)OC(=O)C[C@@H]1C/C=C\C[C@@H](CC(=O)N[C@H](CO)Cc2ccccc2)C(=O)NC[C@@H](c2ccccc2)OC1=O | inactive |
| Cc1ccc(C(=O)OCC(=O)NCc2cc(C)c(O)c(C)c2)cc1S(=O)(=O)N1CCCCC1 | inactive |
